Molecules are shown by their SMILES. Among all 390,000 compounds or so, about 4,000 (1%) were called active. A call without a number means that no potency is given here. Another 4% or so got no clear call; they are omitted. Only a selection was taken, and actives are over-represented in it overall. Unmarked numbers belong to inactive results. Calls follow the shape of the dose curve; as a rule, active = well fitted inhibition curve with a large enough effect; inconclusive = small, poorly fitted or top-dose-only effect; inactive = no such curve, though single readings can be large or run the other way.

Results on 101 molecules are retold here after PubChem BioAssay AID588453 (National Center for Advancing Translational Sciences (NCATS), 2011).
Potency is read from the fitted curve at half-maximal effect.

Chain of Thioredoxin reductase 1, cytoplasmic (Rattus norvegicus) (O89049 whole entry, looked up): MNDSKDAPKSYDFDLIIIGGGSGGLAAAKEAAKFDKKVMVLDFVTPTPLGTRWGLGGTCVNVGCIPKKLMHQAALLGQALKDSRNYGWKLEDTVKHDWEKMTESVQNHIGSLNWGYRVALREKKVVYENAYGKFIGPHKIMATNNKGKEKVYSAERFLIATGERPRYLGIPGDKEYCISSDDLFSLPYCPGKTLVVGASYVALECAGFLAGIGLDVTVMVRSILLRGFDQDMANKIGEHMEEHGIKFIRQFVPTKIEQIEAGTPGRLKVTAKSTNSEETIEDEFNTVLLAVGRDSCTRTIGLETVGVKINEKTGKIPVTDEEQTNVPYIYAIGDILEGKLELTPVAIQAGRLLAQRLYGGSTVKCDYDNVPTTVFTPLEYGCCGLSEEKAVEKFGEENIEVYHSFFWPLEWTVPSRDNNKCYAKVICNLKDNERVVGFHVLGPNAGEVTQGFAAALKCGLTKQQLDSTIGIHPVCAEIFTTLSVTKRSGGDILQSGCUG

This assay has as its target Thioredoxin reductase 1, cytoplasmic (Rattus norvegicus) (UniProt O89049). In words: qHTS Assay for Inhibitors of Mammalian Selenoprotein Thioredoxin Reductase 1 (TrxR1): qHTS. Also: nearly all actives have a fitted effect of over 65% in size. The following applies: recombinant rTrxR1, NADPH fluorescence consumption, selenite substrate; series mostly up to 114 µM. The gist of the method:
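Rat TrxR1 (90 nM in the dispensed reagent) was pre-reduced with 400 uM NADPH for 5 min at room temperature, then incubated with compound for 15 min. After 400 uM selenite was added, NADPH fluorescence (Ex 340/Em 450 nm) was followed for 8 min.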
Regarding `CCc1ccc2oc(-c3ccc(C)c(NC(=O)/C=C/c4ccco4)c3)nc2c1`, the Potency entry was “inactive”.

Turning to `CCCC(NC(=O)c1ccco1)c1nc2ccccc2[nH]1` (stereo unspecified), the Potency entry is “inactive”.

As to `CCCOc1ccc(C(=O)Nc2ccc3oc(-c4cccc(Cl)c4Cl)nc3c2)cc1`, the Potency entry was “inactive”.

`CC(C)c1ccc(S(=O)(=O)Nc2ccc(O)c(Sc3nc4ccccc4s3)c2)cc1`: the Potency entry is “inactive”.

For `CCOc1cc(CNC(=O)c2sc3ncnc(N(C)C4CCCCC4)c3c2C)ccc1OC`, the activity change, negative = inhibition was 16.5% [at 57.1 µM].

For the molecule `COc1cc(COCC(O)CN2CCN(Cc3ccc4c(c3)OCO4)CC2)cc(OC)c1OC` (stereo unspecified), the Potency entry was “inactive”.

`CCOC(=O)c1c(NC(=O)CCl)sc(C(=O)N(CC)CC)c1C`: the Potency was 31.6 µM (active).

As to `CN(Cc1ccccc1)c1ccc(/C=C/c2ccnc3ccccc23)cc1`, the Potency result is “inactive”.

As for `Cc1cc(NC(=O)CCS(=O)(=O)c2ccc(F)cc2)no1`, the Potency is 44.7 µM (active).

`Nc1nc(N)c(N=O)c(N)n1`: the Potency result is “inactive”.

Regarding `CCOCCCNC(=O)c1c(NC(=O)c2nc(SC)ncc2Cl)sc2c1CCCC2`, the Potency entry was “inactive”.

Regarding `Cc1noc(C)c1NC(=O)Nc1cccc2c1O[C@H](CN(C)C(=O)Nc1ccccc1)[C@@H](C)CN([C@H](C)CO)C2=O`, the Potency result is “inactive”.

Regarding `O=C(NCc1ccc(F)cc1)c1ccc(Cn2c(SCc3ccc(F)cc3)nc3cccnc32)cc1`, the Potency entry is “inactive”.

Regarding `O=C(O)CCc1cccnc1`, the Potency entry was “inactive”.

Consider `CCOc1ccc(CNC(=O)c2cc(-c3ccc(Cl)s3)nc3ccccc23)cc1`, for which the Potency entry is “inactive”.

Turning to `O=C(O)/C(=C/c1cccnc1)NC(=O)c1ccccc1`, the Potency result was “inactive”.

In the case of `CCOc1ccc(C2c3[nH]c4ccccc4c3CCN2Cc2cccn2-c2ncccn2)cc1` (stereo unspecified), the Potency entry is “inactive”.

Turning to `Cc1cccc(CS(=O)(=O)c2ncc(Cl)c(C(=O)Nc3ccc(F)cc3)n2)c1`, the Potency was 7.94 µM (active).

With `Cc1noc(C)c1NC(=O)Nc1ccc2c(c1)C(=O)N([C@H](C)CO)C[C@H](C)[C@@H](CN(C)C(=O)Nc1ccc(C(F)(F)F)cc1)O2`, the Potency entry is “inactive”.

For the molecule `CC(C)(C)OC(=O)N1CCC(c2c(C(=O)NCCc3ccsc3)cnn2-c2ccc(F)cc2F)CC1`, the Potency result was “inactive”.

For the molecule `COC(=O)c1ccccc1NC(=O)Cc1ccccc1OC`, the Potency result is “inactive”.

Turning to `O=C(CCc1nc(CN2CCN(S(=O)(=O)c3ccc(Br)cc3)CC2)no1)N1CCCCC1`, the Potency entry is “inactive”.

Consider `O=C(N1CCOCC1)N1CCOCC1`, for which the Potency result was “inactive”.

With `COC(=O)c1ccc(NC(=O)CCc2c(C)nc3c(c(C)nn3-c3ccc(C)cc3)c2C)cc1`, the Potency entry was “inactive”.

For `CCOC(=O)c1c(NC(=O)c2ccc(S(=O)(=O)N(CC)CC)cc2)sc2c1CCCCC2`, the Potency entry is “inactive”.

As to `O=[N+]([O-])c1c(NCCO)cc(Sc2nc3ccccc3s2)c2nonc12`, the Potency was 1.12 µM (active).

Turning to `CCOC(=O)c1ccc(NC(=O)c2nc(SCc3ccc(F)cc3)ncc2Cl)cc1`, the Potency entry was “inactive”.

As to `COc1ccc(NC(=O)CSc2nc3ncccc3[nH]2)c(OC)c1`, the Potency result was “inactive”.

As to `CCOC(=O)c1cc2c(=O)n3ccccc3nc2n(CC2CCCO2)c1=NC(=O)c1ccc(C(C)(C)C)cc1` (stereo unspecified), the Potency entry was “inactive”.

For `O=C(Nc1nc(-c2ccco2)c(-c2ccco2)s1)c1ccco1`, the Potency was 28.2 µM (active).

As to `O=C(CSc1ccc(-c2ccco2)nn1)NCc1ccc2c(c1)OCO2`, the Potency entry was “inactive”.

Take `CC(C)CNC(=S)NNC(=O)c1nn(C)cc1Cl`: the Potency entry was “inactive”.

Take `Cc1nccc(-c2ccc(-n3c(C)ccc3C)cc2)n1`: the Potency is 79.4 µM (active).

For `Cc1ccc(Cn2cnc3c(cnn3C(C)(C)C)c2=O)c(F)c1`, the Potency result is “inactive”.

As for `CCC(C)N(c1ccc(/C=C/c2ccnc3ccccc23)cc1)C(C)CC` (stereo unspecified), the Potency entry is “inactive”.

`CC(=O)NC(CC(=O)Nc1nc(-c2ccccc2)c(C(C)=O)s1)c1ccccc1` (stereo unspecified): the Potency entry was “inactive”.

Turning to `O=C(Nc1cccc(-c2nc3ccccc3o2)c1)c1cccc(Br)c1`, the Potency entry was “inactive”.

Regarding `Clc1ccccc1CSc1nnc(-c2ccco2)c(-c2ccco2)n1`, the Potency was 5.01 µM (active).

Consider `Fc1cccc(-n2ncc3c2ncn2nc(-c4ccccc4Cl)nc32)c1`, for which the Potency result was “inactive”.

Consider `Cc1ccc(OCCn2c(CNc3ccccc3C)nc3ccccc32)cc1`, for which the Potency entry is “inactive”.

On to `CN(CC(=O)Nc1ccccc1C(F)(F)F)C(=O)Cc1ccccc1F`, for which the Potency result is “inactive”.

For the molecule `CCCCOc1ccc(CN2C(=O)C(=O)c3cc(Br)cc(C)c32)cc1OC`, the Potency entry is “inactive”.

Take `O=C(Nc1cccnc1)c1cc2cc(Br)ccc2oc1=O`: the Potency entry was “inactive”.

Regarding `CCOC(=O)CSc1nnc(CNC(=O)c2ccco2)n1-c1ccc(F)cc1`, the Potency result is “inactive”.

With `COc1cc(C(=O)NCC(c2ccc(Cl)cc2)N2CCOCC2)cc(OC)c1OC` (stereo unspecified), the Potency result was “inactive”.

Take `ClC/C=C/C[n+]1ccccc1Cl`: the Potency entry is “inactive”.

As for `O=C(/C=C/c1ccc(Cl)cc1Cl)c1cccnc1`, the Potency is 4.47 µM (active).

`Cc1cc(O)ccc1NC1=CC(=O)CC(C)(C)C1`: the Potency entry is “inactive”.

As for `Cc1c(CCO)sc[n+]1CC(=O)c1ccc2ccccc2c1`, the Potency result is “inactive”.

As to `COc1ccc(Cl)cc1C(=O)NNC(=S)NC(=O)/C=C/c1ccco1`, the Potency entry was “inactive”.

On to `Cc1ccc(CCNC(=O)c2ccc(CS(=O)(=O)Cc3cccc(C)c3)o2)cc1`, for which the Potency entry is “inactive”.

For `CC(=O)Nc1ccc(N2C(=O)CC(Sc3nccc(C)n3)C2=O)cc1` (stereo unspecified), the Potency result was “inactive”.

Take `Cc1cc(C)nc(S/C=C/C(=O)c2ccccc2)n1`: the Potency was 1 µM (active).

For `COc1ccc(Cl)cc1NC(=O)CSc1nc(-c2cccs2)cc(C(F)(F)F)n1`, the Potency result was “inactive”.

Take `OCCNc1ncnc2oc(-c3ccco3)c(-c3ccco3)c12`: the Potency is 50.1 µM (active).

For the molecule `O=C(Cn1c(=O)n(-c2ccc(F)cc2)c(=O)c2sc3ccccc3c21)NC1CCCC1`, the Potency result was “inactive”.

Turning to `COc1cc(Cl)c(C)cc1NC(=O)CCc1nc2cccnc2n1Cc1cccs1`, the Potency result is “inactive”.

Regarding `Cn1cc(S(=O)(=O)N2CCCCCC2)cc1C(=O)N1CCN(c2ccc(F)cc2)CC1`, the Potency result is “inactive”.

In the case of `Cc1ccc(CN2CCC(n3nccc3NC(=O)CCCc3ccccc3)CC2)o1`, the Potency is 70.8 µM (active).

With `COc1ccc(N2C(=O)CC(N3CCC(C(N)=O)CC3)C2=O)cc1` (stereo unspecified), the Potency is 50.1 µM (active).

On to `Cn1c(SCC(=O)N2CCCC2)nnc1-c1cccs1`, for which the Potency entry is “inactive”.

`COc1cccc(NCCC(=O)c2cccc([N+](=O)[O-])c2)c1`: the Potency was 20 µM (active).

`COC(=O)C1=C(C)N(C(C)c2ccccc2)C(=O)/C1=C\c1ccco1` (stereo unspecified): the Potency was 28.2 µM (active).

For the molecule `Cc1ccc(-c2cc(C(=O)NN)n[nH]2)o1`, the Potency entry is “inactive”.

In the case of `NC(=O)CC[C@@H]1NC(=O)[C@@H]2CCCN2C(=O)c2cc([N+](=O)[O-])cc(F)c2NCCC[C@@H](C(N)=O)NC1=O`, the Potency is 12.6 µM (active).

In the case of `Cc1ccc(C)n1-c1nnc(N2CCC(C(=O)NCc3ccc(F)cc3)CC2)s1`, the Potency entry is “inactive”.

Turning to `CCOc1ccc(-c2cc3c(=O)n(CC(=O)NCc4ccc(OC)cc4)ccn3n2)cc1`, the Potency result was “inactive”.

On to `CCc1cccc(NC(=O)c2cc(-c3ccccc3)n[nH]2)c1`, for which the Potency entry was “inactive”.

Take `Cc1cc(C)c2c(NC(=O)C3CC3)nn(C)c2n1`: the Potency result was “inactive”.

On to `Fc1ccc(CSc2nc(NCc3ccccc3)c3ccccc3n2)cc1`, for which the Potency entry is “inactive”.

Consider `Cc1ccc(/C=C/C(=O)Nc2ccc([N+](=O)[O-])c(NC(=O)/C=C/c3ccc(C)o3)c2)o1`, for which the Potency was 25.1 µM (active).

In the case of `COc1ccccc1NC(=O)c1oc2ccccc2c1NC(=O)COc1ccccc1OC`, the Potency result was “inactive”.

Take `COc1cccc(CNC(=O)CCc2nc(-c3ccc(C)cc3)no2)c1`: the Potency entry is “inactive”.

Regarding `Cc1cc(Nc2cc(N3CCN(C)CC3)nc(Sc3ccc(NC(=O)C4CC4)cc3)n2)n[nH]1`, the Potency entry was “inactive”.

In the case of `Cn1c(=O)c2cn(-c3cccc4ccccc34)cc2n(C)c1=O`, the Potency entry is “inactive”.

In the case of `CCc1ccc(NC(=O)N2CCN(C(=O)c3nsc4ccccc34)CC2)cc1`, the Potency result is “inactive”.

For the molecule `COc1ccc(C(F)(F)F)cc1NC(=O)c1sc2nc(-c3cccs3)ccc2c1N`, the Potency entry was “inactive”.

Take `O=C(c1ccc2c(c1)OCO2)N1CCNc2ccccc2C1`: the Potency entry is “inactive”.

On to `CCOc1ccc(NC(=O)c2ncoc2-c2ccco2)cc1`, for which the Potency entry was “inactive”.

On to `COc1ccccc1N1CCN(C(CNC(=O)C(=O)NCc2ccc(C)cc2)c2cccnc2)CC1` (stereo unspecified), for which the Potency entry was “inactive”.

Consider `CCOc1ccc(-c2ccc(SCC(=O)N3CCOCC3)nn2)cc1`, for which the Potency entry is “inactive”.

For `CC(=O)/C(C)=N/O`, the Potency entry is “inactive”.

As for `CCc1nc2ccc(C(=O)N3CCN(c4cc(Cl)ccc4C)CC3)cc2nc1CC`, the Potency result was “inactive”.

Take `CC(/C=C/c1ccco1)=N/NC(=O)C1COc2ccccc2O1` (stereo unspecified): the Potency was 56.2 µM (active).

Take `CCOC(=O)c1cnc2sccn2c1=O`: the Potency entry is “inactive”.

For `C#CC(C)(CC)NC(=O)Cn1nnc(-c2ccc(OCc3c(F)cccc3Cl)cc2)n1` (stereo unspecified), the Potency entry is “inactive”.

As for `COc1ccc(Br)cc1C1C2C=CCC(C)C2C(=O)N1Cc1ccccc1` (stereo unspecified), the Potency is 22.4 µM (active).

`O=C(CSc1nnc(-c2ccco2)n1CC1CCCO1)c1ccccc1` (stereo unspecified): the Potency is 44.7 µM (active).

Regarding `O=[N+]([O-])c1ccc(/C=C/c2ccc3cccnc3c2)cc1`, the Potency entry is “inactive”.

Turning to `Cc1ccccc1CNC(=O)C1CCCN(S(=O)(=O)N(C)c2ccc(F)cc2)C1` (stereo unspecified), the Potency result was “inactive”.

`Cc1cc(NC(=O)CCC(=O)N(CC(=O)NC2CCCC2)c2ccc(F)cc2)no1`: the Potency result is “inactive”.

Consider `O=C(OCCN1C(=O)c2ccccc2C1=O)Oc1ccccc1`, for which the Potency entry is “inactive”.

As for `Cc1cc(C)nc(NNC2=CC(=O)CC(C)(C)C2)n1`, the Potency is 14.1 µM (active).

With `Cc1nc2ccc(S(=O)(=O)N(CC(=O)Nc3ccc(F)cc3)Cc3ccccc3)cc2s1`, the activity change, negative = inhibition was 7.96% [at 57.1 µM].

For `Cn1c(=O)cc(OCC(=O)N2CCN(c3ccccc3)CC2)c2ccccc21`, the Potency result was “inactive”.

As to `COc1ccccc1CNC(=O)C(Cc1ccccc1)NS(=O)(=O)c1ccc2c(c1)oc(=O)n2C` (stereo unspecified), the Potency entry was “inactive”.

Turning to `COc1ccc(-c2nc(=N)sn2-c2ccccc2)cc1`, the Potency entry is “inactive”.

With `COc1ccc(C=C(C#N)C#N)c(CSc2ccccn2)c1`, the Potency was 11.2 µM (active).

For the molecule `COc1cc2nc(Cl)nc(NC3CC3)c2cc1OC`, the Potency entry was “inactive”.

Turning to `COC(=O)c1cc(NC(=O)c2cnc(SC)nc2-c2ccccc2)cc(C(=O)OC)c1`, the Potency entry is “inactive”.

As for `CC1CCCN(Cc2c(O)ccc3c(=O)c(Oc4ccc(C(C)(C)C)cc4)c(C(F)(F)F)oc23)C1` (stereo unspecified), the Potency entry is “inactive”.
